ERb coact inh: blocks coactivator binding to human estrogen receptor beta. AID 633. 86,000 tested, 1.3% active. TR-FRET ER-beta LBD / SRC1-Cy5 peptide binding; receptor agonist-loaded with 1 µM estradiol. inhibition, % at 25.6 µM. Q92731;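 active = compounds whose percent inhibition of the receptor-coactivator binding signal exceeds about 50% in the single-dose screen, limit read from the data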;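 also: 0% = receptor plus peptide wells without compound and 100% = peptide-only wells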
Target sequence (Q92731 whole entry, looked up, the tested form may be a part): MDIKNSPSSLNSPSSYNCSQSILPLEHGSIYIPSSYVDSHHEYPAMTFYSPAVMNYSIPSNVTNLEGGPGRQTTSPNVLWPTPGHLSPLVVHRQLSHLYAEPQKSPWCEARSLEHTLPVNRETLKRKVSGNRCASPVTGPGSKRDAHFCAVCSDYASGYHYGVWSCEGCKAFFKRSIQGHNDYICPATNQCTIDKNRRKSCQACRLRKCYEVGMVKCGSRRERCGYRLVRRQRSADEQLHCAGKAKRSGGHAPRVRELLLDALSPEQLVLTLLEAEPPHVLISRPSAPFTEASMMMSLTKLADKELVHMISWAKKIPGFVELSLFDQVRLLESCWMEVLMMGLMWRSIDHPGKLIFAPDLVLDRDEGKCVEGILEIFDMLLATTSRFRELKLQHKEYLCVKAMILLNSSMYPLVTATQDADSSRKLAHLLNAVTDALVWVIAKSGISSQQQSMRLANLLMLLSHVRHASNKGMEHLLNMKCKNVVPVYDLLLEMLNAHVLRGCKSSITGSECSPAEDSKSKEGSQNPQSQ
MT1-MMP txn act: activates MT1-MMP transcription; HT1080 MT1-MMP promoter luciferase reporter, luminescence, overnight; active compounds read high; activation factor at 10 µM; 86,000 tested, 0.16% active;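 active = activation factor of at least 2 for MT1-MMP transcription at 10 µM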
ERa coact inh: ER-alpha (human) coactivator binding inhibition. P03372. TR-FRET ER-alpha LBD / SRC-1 peptide, estradiol-bound. inhibition, % at 25.6 µM. 86,000 tested, 1.7% active; in the data active = inhibition above about 50%;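 also: 0% = receptor plus peptide control and 100% = peptide only without receptor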
Smad3 FoxH1 inh: inhibitors of human Smad3 transcription factor binding; P84022; TR-FRET Smad3/Dy647-FoxH1 peptide binding, europium anti-His; inhibition, % at 25 µM; 88,000 tested, 0.29% active; AID 630;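 active = compounds that reduce the energy-transfer binding signal between the protein and its labelled peptide by more than half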;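 also: 0% = Smad3 plus labelled peptide maximal FRET and 100% = peptide-only background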
MMP13 inh: inhibitors of human MMP13; P45452; MMP-13 fTHP FRET cleavage, Mca fluorescence; inhibition, % at 4 µM; 65,000 tested, 0.07% active;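 active = inhibition above the mean of compound-free control plate wells plus 3 SD, cut at about 14% in these data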;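 also: 0% = DMSO wells and 100% = wells with reference MMP-13 inhibitor after basal subtraction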
ERa coact pot: ER-alpha (human) coactivator binding potentiation; TR-FRET ERalpha-LBD/SRC-Cy5 coactivator binding, 2 h; 100 = basal binding, no effect; coactivator binding (% of control), % at 25.6 µM; 86,000 tested, 1.3% active; AID 639; in the data active = activity above about 200%;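 also: binding measured in presence of low estradiol as agonist stimulus; 0% = peptide alone without receptor and 100% = receptor with peptide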
Numbers without * were called inactive; / = not tested or not shown; [ ] = remark or other dose. Compounds with a hit are over-represented: about 3.5% of the library has one in this group of screens.

SMILES	ERb coact inh	MT1-MMP txn act	ERa coact inh	Smad3 FoxH1 inh	MMP13 inh	ERa coact pot
COC(=O)c1c(C(=O)OC)c2n(c1C)CCC2	-5.6	/	-4.9	8.2	4.7	85.0
CC(=O)Nc1nc(-c2ccccc2)ns1	-4.5	1.6	-5.7	-5.1	/	110.2
Cn1c2ccccc2c2nnc(SCc3ccc4nonc4c3)nc21	28.9	0.9	55.0*[fluorescence artefact?]	4.9	-10.4	77.5
Cc1noc(C)c1COc1cccc(C(=O)N2CCN(C/C=C/c3ccccc3)CC2)c1	0.3	1.1	-3.5	2.2	3.4	92.7
O=C(O)c1ccc2c(c1)[C@@H]1C=CC[C@@H]1[C@H](c1ccccn1)N2	85.8*	1	68.3*	31.7	3.2	21.0
CCCSc1nc(N)c(C#N)c(-c2ccc(C)cc2)c1C#N	/	1.1	/	/	-1.9	/
Cc1noc(C)c1COC(=O)CCCc1nc2ccccc2s1	0.7	0.9	3.0	-11.0	-2.2	127.7
Cc1nc2ccc3nc(NC(=O)C4COc5ccccc5O4)sc3c2s1 (centres undefined)	14.9	1.1	5.2	-8.0	-4.4	279.1*
CCCC(c1nnnn1Cc1ccccc1)N1CCC(C(N)=O)CC1 (centres undefined)	0.3	1.2	-5.8	-8.4	-10.4	119.1
CC(NS(=O)(=O)c1ccc(Cl)cc1)C(=O)NCc1ccco1 (centres undefined)	34.0	1.1	23.0	-12.6	/	60.8
CCNC(=O)CC1C(=O)N(c2ccccc2)C(=O)N1CCc1ccc(OC)cc1 (centres undefined)	-12.0	1	-15.5	-13.2	1.4	161.7
Cc1noc(C)c1COC(=O)c1ccc(-c2nc3ccccc3s2)s1	42.3	1.2	61.0*[fluorescence artefact?]	14.8	-5.5	151.8
CCOC(=O)c1sc(=NC(=O)c2cc(OC)c(OC)c(OC)c2)n(C)c1C	20.6	1.1	17.4	10.2	4.7	207.8*
COc1ccc2c(Cl)c(-c3nnc(SCC(=O)c4ccccc4)n3C)sc2c1	-13.7	1	8.0	2.0	/	240.9*
CCn1cc(SCC(=O)NCc2ccc3c(c2)OCO3)c2ccccc21	53.1*	1.1	-5.1	5.4	-12.2	111.0
CCCCOC(=O)c1cccc(NC(=O)CC)c1	-2.8	1	-5.4	-0.6	-0.4	137.9
CCC(C)NC(=O)C1CCCN(C(=O)Nc2ccc(F)cc2)C1 (centres undefined)	-12.5	1.2	-9.4	-8.0	-1.9	294.6*
O=c1[nH]c(=O)n(Cc2ccco2)c2c1C(C(F)(F)F)(C(F)(F)F)N=C(CCC1CCCCC1)N2	3.9	1.1	2.4	5.9	/	105.2
O=C(Nc1cccc(C(F)(F)F)c1)c1cnc2n(c1=O)CCS2	5.7	1	2.4	8.5	4.2	285.1*[fluorescence artefact?]
CCOC(=O)c1cc(C#N)c(SCc2ccc(C#N)cc2)nc1C	66.0*[fluorescence artefact?]	1.3	72.2*[fluorescence artefact?]	64.0*[fluorescence artefact?]	-6.7	251.9*[fluorescence artefact?]
CC1=CC(C)(C)Nc2ccc(C)cc21	-1.5	1.2	3.1	73.0*	-4.5	121.4
C=CCSc1nc(N)c(C#N)c(-c2ccccc2)c1C#N	29.9	1.1	18.7	2.0	1.4	237.6*[fluorescence artefact?]
COc1ccc(-c2nnc(CSc3nc4ccccc4c(=O)n3C)o2)cc1OC	-0.5	1	7.8	20.7	2.5	110.9
c1ccc(C2(Cn3ccc4ccccc43)OCCO2)cc1	-6.0	1.1	98.6*[fluorescence artefact?]	2.3	4.1	136.9
COC(=O)c1ccc(CSc2nc3c(cnn3-c3ccc(C)c(C)c3)c(=O)[nH]2)o1	44.9	0.9	79.9*	11.0	-2.4	129.1
SMILES	ERb coact inh	MT1-MMP txn act	ERa coact inh	Smad3 FoxH1 inh	MMP13 inh	ERa coact pot
CCc1ccccc1NC(=O)c1cnc2scc(C)n2c1=O	11.0	1.2	10.2	10.0	3.9	216.0*[fluorescence artefact?]
O=c1[nH]c(=O)n(Cc2ccco2)c2c1C(C(F)(F)F)(C(F)(F)F)N=C(CCc1ccccc1)N2	24.6	1	59.5*[fluorescence artefact?]	4.0	/	81.2
O=C(COC(=O)c1cn(-c2ccccc2)nc1-c1cccs1)NC1CC1	10.2	1.2	6.9	3.1	-10.4	202.1*
O=C(Nc1nc(-c2cccs2)cs1)c1ccc(S(=O)(=O)N2CCCC2)cc1	51.2*[fluorescence artefact?]	1	12.6	9.5	8.9	190.3
CC(C)(C)C1CCC(OCC(O)CN2CCN(c3ccccc3)CC2)CC1 (centres undefined)	0.7	1.1	-1.9	9.6	/	107.9
COCCNc1oc(-c2ccc(F)cc2)nc1C#N	-6.9	1	-5.4	2.7	-209.8	104.3
O=C(CCc1ccccc1)Nc1ccncc1	-11.8	1.2	-8.3	3.4	0.2	95.4
O=C(CCc1ccccc1)Nc1c(F)cccc1F	5.9	2.3*	-1.1	-8.8	/	90.3
CCOC(=O)C1CCCN(C(=O)c2ccc(CS(=O)(=O)c3ccc(C)cc3)o2)C1 (centres undefined)	55.2*	1	36.5	12.2	5.8	66.2
